This note sets out measurements from PubChem BioAssay (NCI).

The panel holds about 83,000 compounds, 20% with a hit somewhere; the sample as a whole holds those more often.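 The test compound was applied at a single concentration to cells in 96-well plates for 48 hours, and percent growth was recorded.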 Unmarked numbers belong to inactive results. Activity calls are given as the source filed them. Rule for the calls: active = growth percent below 10; inactive = the rest.

Among the test systems are NCI-H226 lung; NCI-H322M lung; HOP-62 NSCLC; NCI-H460 lung; HOP-92 NSCLC; NCI-H522 lung; A549/ATCC NSCLC; 786-0 renal; K-562 leukemia; MALME-3M melanoma; MDA-MB-231 breast; RXF 393 renal; SF-268 CNS; SF-295 CNS; SF-539 CNS; UACC-257 melanoma; M14 melanoma; DU-145 prostate; COLO 205 colon.
What all share (assay): NCI-60 one-dose screen, 48 h (100 = growth as untreated, 0 = no growth, -100 = all killed)
Conditions in all cases: 10 µM unless noted

As for `Cc1ccc(NC(=O)C(Cl)Cl)cc1`, the growth in the assay with NCI-H226 lung is 79.1%; in the assay on NCI-H322M lung, 84.1%; in the assay on HOP-62 NSCLC, 98.4%; in the assay with NCI-H460 lung it was 102%; in the assay with HOP-92 NSCLC, 98.2%; in the assay with NCI-H522 lung, 80.9%. Moreover, the growth was 90.8% in the assay with A549/ATCC NSCLC; 104% in the assay on 786-0 renal; 106% in the assay with K-562 leukemia; 92.7% in the assay on MALME-3M melanoma; 99.1% with MDA-MB-231 breast; 119% in the assay with RXF 393 renal. Moreover, the growth with SF-268 CNS was 105%; in the assay on SF-295 CNS, 97.8%; in the assay on SF-539 CNS it was 98.4%; in the assay on UACC-257 melanoma it was 92%; in the assay on M14 melanoma it was 109%.

`Cl.[Pt].[c-]1ccccc1-c1ccccn1.c1ccc(P(c2ccccc2)C([PH+](c2ccccc2)c2ccccc2)[PH+](c2ccccc2)c2ccccc2)cc1`: the growth in the assay with NCI-H226 lung is 7.37% (active); in the assay with NCI-H322M lung, 12.5%; in the assay on HOP-62 NSCLC, 25.1%; in the assay on NCI-H460 lung, 5.2% (active); with HOP-92 NSCLC, -17% (active); in the assay on NCI-H522 lung, 9.94% (active). Besides, the growth in the assay on A549/ATCC NSCLC is 14.6%; in the assay with 786-0 renal, 22.8%; in the assay on DU-145 prostate, 24.1%; in the assay on K-562 leukemia, 11%; in the assay with MALME-3M melanoma, -9.83% (active); with MDA-MB-231 breast, -8.43% (active). Moreover, the growth in the assay on RXF 393 renal was 11.3%; with SF-268 CNS it was 27.6%; in the assay with SF-295 CNS, 7.09% (active); with SF-539 CNS, 8.54% (active); in the assay with UACC-257 melanoma, 15.5%; with M14 melanoma, 19.2%.

On to `Cc1ccccc1NC(=O)CN(C)C`, for which the growth in the assay with NCI-H226 lung is 97.9%; with NCI-H322M lung, 89.9%; in the assay with HOP-62 NSCLC, 97.9%; with NCI-H460 lung, 113%; with HOP-92 NSCLC, 123%; in the assay with NCI-H522 lung, 82.6%. Also, the growth with A549/ATCC NSCLC is 95.7%; in the assay with 786-0 renal it was 99.7%; with K-562 leukemia it was 0.938% (active); with MALME-3M melanoma it was 87.2%; in the assay on MDA-MB-231 breast, 105%; with RXF 393 renal, 124%. Moreover, the growth in the assay on SF-268 CNS was 103%; with SF-295 CNS it was 97.3%; in the assay with SF-539 CNS it was 98.3%; with UACC-257 melanoma, 99.3%; in the assay with M14 melanoma, 104%.

As to `CCCCCCNCc1cc(C(C)(C)C)cc(CNCCCCCC)c1O`, the growth with NCI-H226 lung is -60.5% (active); in the assay with NCI-H322M lung, -78.9% (active); in the assay on HOP-62 NSCLC, -90.1% (active); with NCI-H460 lung, -76.3% (active); in the assay on HOP-92 NSCLC, -36.3% (active); in the assay with NCI-H522 lung, -66% (active). In addition, the growth is -85.4% (active) in the assay with A549/ATCC NSCLC; -90.5% (active) with 786-0 renal; -78.7% (active) in the assay on DU-145 prostate; -48.8% (active) in the assay on K-562 leukemia; -73.2% (active) with MALME-3M melanoma; -83.6% (active) in the assay with MDA-MB-231 breast. Moreover, the growth in the assay on RXF 393 renal is -93.3% (active); in the assay with SF-268 CNS, 9.67% (active); with SF-295 CNS, 29.4%; in the assay with SF-539 CNS it was -89.9% (active); in the assay on UACC-257 melanoma it was -84.1% (active); in the assay with M14 melanoma, -88.6% (active).

Regarding `C[C@@H]1C(=O)N(C[C@H](Cc2ccccc2)NC(=O)OCc2ccccc2)[C@]1(Cc1ccccc1)C(=O)OC(C)(C)C`, the growth is 62.2% in the assay with NCI-H226 lung; 86.7% with NCI-H322M lung; 80.2% in the assay on HOP-62 NSCLC; 66.6% in the assay with NCI-H460 lung; 54.5% with HOP-92 NSCLC; 45% in the assay with NCI-H522 lung. Besides, the growth in the assay with A549/ATCC NSCLC was 47.2%; in the assay on DU-145 prostate it was 87.1%; in the assay with K-562 leukemia, 40.5%; with MALME-3M melanoma, 79.5%; in the assay on MDA-MB-231 breast it was 66.4%; in the assay with RXF 393 renal, 71.2%. The growth with SF-268 CNS is 65.7%; in the assay on SF-295 CNS, 69.6%; with SF-539 CNS it was 87.1%; in the assay on UACC-257 melanoma, 66.1%.

With `COc1ccc(-c2c(N)n[nH]c2-c2ccccc2O)cc1OC`, the growth with NCI-H226 lung is 99.6%; with NCI-H322M lung, 102%; in the assay with HOP-62 NSCLC it was 88.9%; in the assay on NCI-H460 lung, 107%; in the assay on HOP-92 NSCLC, 74%; in the assay on NCI-H522 lung, 85%. Further, the growth in the assay on A549/ATCC NSCLC is 95.2%; with 786-0 renal, 97.2%; with COLO 205 colon it was 98.1%; in the assay with DU-145 prostate, 116%; in the assay on K-562 leukemia, 87.2%; in the assay with MALME-3M melanoma, 62.8%. Also, the growth was 78.7% in the assay on MDA-MB-231 breast; 100% in the assay with SF-268 CNS; 101% in the assay with SF-295 CNS; 86.5% in the assay on SF-539 CNS; 100% with UACC-257 melanoma.

On to `COc1ccc(-c2cc(-c3cc(OC)ccc3OC)[nH]c(=O)c2C#N)cc1`, for which the growth in the assay with NCI-H226 lung is 69.5%; with NCI-H322M lung, 91.7%; with HOP-62 NSCLC, 48.1%; with NCI-H460 lung, 32.4%; with HOP-92 NSCLC it was 55.3%; in the assay with NCI-H522 lung, 16.7%. The growth in the assay on A549/ATCC NSCLC was 46.3%; in the assay with 786-0 renal, 63.5%; in the assay on DU-145 prostate it was 74.2%; with K-562 leukemia, 25.4%; in the assay with MALME-3M melanoma, 52.4%; in the assay with MDA-MB-231 breast, 55.4%. In addition, the growth in the assay on RXF 393 renal was 71.1%; in the assay on SF-268 CNS, 60.3%; in the assay with SF-295 CNS, 31%; in the assay on SF-539 CNS it was 50.3%; with UACC-257 melanoma, 59.3%; in the assay with M14 melanoma, 29.1%.

In the case of `CCCCn1c(=O)[nH]c(N)c(C(c2ccc(F)cc2)c2c(N)[nH]c(=O)n(CCCC)c2=O)c1=O`, the growth in the assay with NCI-H226 lung was 77.7%; in the assay with NCI-H322M lung it was 74.8%; in the assay with HOP-62 NSCLC, 77.4%; with NCI-H460 lung it was 51.6%; in the assay on HOP-92 NSCLC, 82.4%; with NCI-H522 lung, 51.6%. The growth is 69% in the assay on A549/ATCC NSCLC; 59.9% in the assay on COLO 205 colon; 79.1% with DU-145 prostate; 52.9% in the assay with K-562 leukemia; 87.7% with MALME-3M melanoma; 62.9% with MDA-MB-231 breast. Moreover, the growth is 65.5% in the assay with RXF 393 renal; 54.1% in the assay on SF-268 CNS; 56.8% in the assay on SF-295 CNS; 75.3% in the assay with SF-539 CNS; 65.9% in the assay on UACC-257 melanoma.
